PubChem BioAssay (Tox21)
Inconclusive results are not listed. Where a call stands in place of a potency, no number is given. Unmarked numbers belong to inactive results. Active and inactive are the calls of the source. Unless noted, calls follow the shape of the dose curve; as a rule, active = well fitted curve in the direction sought with a large enough effect in the repeat runs; inconclusive = weak or mixed curves; inactive = no such curve, though single readings can be large; an effect the other way counts as inactive or inconclusive.

How the values were obtained:
[1] = qHTS assay to identify small molecule antagonists of the estrogen related receptor (ERR) signaling pathway - cell viability counter screen (AID 1224818);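 also: series mostly up to about 46 µM; viability measured after 17.5 h of compound exposure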
In short: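 In the same ERR cell assay, compound-treated wells (17.5 h, 37 C) were multiplexed with a fluorogenic viability reagent, CellTiter-Fluor, read after 30 min to flag cytotoxic substances.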

[2] = qHTS assay to identify small molecule antagonists of the estrogen related receptor signaling pathway with the pleiotropic PPARgamma coactivator (PGC) cell viability counter screen (AID 1224822; also: series mostly up to about 46 µM)
In short: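 Compounds in DMSO, with positive and negative controls, were applied to PGC/ERR cells (2,000/well) and left 17.5 h at 37 C before CellTiter-Fluor detection.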

[3] = qHTS assay to identify small molecule antagonists of the estrogen related receptor (ERR) signaling pathway (AID 1224819; also: nearly all actives have a fitted effect of over 50% in size; also: potency is read from the fitted curve at half-maximal effect)
In short: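 qHTS in ERR cells, 2,000/well, 1536 format. Cpd (DMSO) added after 6 h settle, 18 h 37 C. One-Glo luminescence, 30 min RT.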

[4] = qHTS assay to identify small molecule agonists of the estrogen related receptor (ERR) signaling pathway (AID 1224820)
In short: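 Cells: ERR line from NTP, 2,000/well. Pre-incubation 6 h, 37 C/5% CO2. Compound (DMSO) pin transfer, 18 h 37 C. One-Glo, 30 min RT, luminescence.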

[5] = qHTS assay to identify small molecule agonists of the estrogen related receptor signaling pathway with the pleiotropic PPARgamma coactivator (PGC) (AID 1224823)
In short: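 Steps: plate PGC/ERR cells at 2,000 cells/well; incubate 6 h, 37 C/5% CO2; pin-transfer compounds (DMSO); incubate 18 h, 37 C; add One-Glo; 30 min RT; read luminescence.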

[6] = test system: estrogen-related receptor alpha (ERRalpha) with PGC-1alpha coactivator, human; assay: qHTS assay to identify small molecule antagonists of the estrogen related receptor signaling pathway with the pleiotropic PPARgamma coactivator (PGC) (AID 1224821; calls by dose curve;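 also: series mostly up to about 46 µM; lower luminescence signal means antagonism of PGC/ERR signalling; nearly all actives have a fitted effect of over 50% in size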)
In short: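 Luminescent read-out (One-Glo, 30 min at room temperature) following 18 h treatment of PGC/ERR cells at 37 C with compounds delivered in DMSO. Cells had settled 6 h at 37 C/5% CO2 before dosing.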

SMILES | Potency [1] | Potency [2] | Potency [3] | Potency [4] | Potency [5] | Potency [6]
C[N+]1(C)C2CC(OC(=O)[C@H](CO)c3ccccc3)CC1C1OC12 (stereo partly specified) | inactive | inactive |  |  |  | 
C[C@]12Cc3cn4c(nc3C=C1CCC1C2CC[C@@]2(C)[C@H]1CC[C@@]2(O)C#N)nc1ccccc14 (stereo partly specified) | inactive |  | 10.6 µM (active) | inactive | inactive | 
CCS(=O)(=O)Nc1cccc(C(=C2CCCCC2)c2cnc[nH]2)c1 | inactive | inactive |  | inactive | inactive | 
C[N+]1(C)C2CCC1CC(OC(=O)C(CO)c1ccccc1)C2 (stereo unspecified) | inactive | inactive |  |  |  | 
Cc1o[nH]c(=O)c1CC(N)C(=O)O (stereo unspecified) | inactive | inactive |  |  |  | 
NNC(=O)c1ccc(O)cc1 | inactive | inactive | inactive |  | inactive | inactive
O=C1CC[C@@]2(O)C3Cc4ccc(O)c5c4C2(CCN3CC2CC2)[C@H]1O5 (stereo partly specified) | inactive | inactive |  |  |  | 
NC(Cc1cc(O)c(O)cc1O)C(=O)O (stereo unspecified) | inactive | inactive |  | inactive | inactive | inactive
CN1C2CCC1CC(OC(=O)c1cc(Cl)cc(Cl)c1)C2 (stereo unspecified) | inactive | inactive |  |  |  | 
Oc1ccc2c3c1O[C@H]1c4oc5ccccc5c4C[C@@]4(O)C(C2)N(CC2CC2)CCC314 (stereo partly specified) | inactive | inactive |  | inactive | inactive | inactive
NC(=O)c1ccc(OCC(O)CN2CC=C(c3ccc(F)cc3)CC2)cc1 (stereo unspecified) | inactive | inactive |  | inactive | inactive | inactive
Cc1nccc2c1[nH]c1ccccc12 | inactive | inactive |  | inactive | inactive | 
C[C@]12CCC3C(CC[C@H]4C[C@H](O)CC[C@]34C)C1CC[C@@H]2C(=O)CO (stereo partly specified) | inactive | inactive |  | inactive | inactive | inactive
COC(=O)[C@@H](N)CCCN=C(N)N[N+](=O)[O-] | inactive | inactive |  |  |  | 
Cc1cc([C@@H]2CCCN2C)on1 | inactive | inactive | inactive |  | inactive | inactive
O=C(NC1CN2CCC1CC2)c1cc2ccoc2cn1 (stereo unspecified) | inactive | inactive |  |  |  | 
